# Article PMC11006913
# Positions count from the first letter of the chain named.
# Assays:
# Assay in all cases: PBM; 200 nM protein, PBS
# Conditions in all cases: dsDNA, one strand shown
# HOXB9 [1] = biological target: HOXB9 (Homo sapiens, UniProt P17482 171-250, T197M)
# PRRX1 [2] = biological target: PRRX1 (Homo sapiens, UniProt P54821 80-166, F113S)
# HOXB9 [3] = biological target: HOXB9 (Homo sapiens, UniProt P17482 171-250)
# HOXB9 [4] = biological target: HOXB9 (Homo sapiens, UniProt P17482 171-250, R186Q)
# Sequence of HOXB9 (Homo sapiens, UniProt P17482 171-250, R186Q) (P17482 171-250 R186Q): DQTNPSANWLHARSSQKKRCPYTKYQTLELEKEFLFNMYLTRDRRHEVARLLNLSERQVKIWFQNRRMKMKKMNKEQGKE
# PRRX1 [5] = biological target: PRRX1 (Homo sapiens, UniProt P54821 80-166)
# Sequence of PRRX1 (Homo sapiens, UniProt P54821 80-166) (P54821 80-166): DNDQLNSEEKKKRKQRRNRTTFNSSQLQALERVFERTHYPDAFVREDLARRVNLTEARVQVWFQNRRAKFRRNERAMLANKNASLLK
# PAX4 [6] = biological target: T1, PAX4 (Homo sapiens, UniProt O43316 9-242, R200K)
# T1 sequence: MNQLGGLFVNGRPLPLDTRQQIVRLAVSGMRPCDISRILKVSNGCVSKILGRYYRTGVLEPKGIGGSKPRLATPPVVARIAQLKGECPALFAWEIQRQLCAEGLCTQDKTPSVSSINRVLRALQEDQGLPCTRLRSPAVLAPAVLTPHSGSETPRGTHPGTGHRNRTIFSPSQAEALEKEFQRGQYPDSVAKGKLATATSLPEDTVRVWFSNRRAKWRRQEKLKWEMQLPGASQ
# PAX4 [7] = biological target: T2, PAX4 (Homo sapiens, UniProt O43316 9-242)
# T2 sequence: T1 sequence with K192R
# MSX2 [8] = biological target: MSX2 (Homo sapiens, UniProt P35548 130-214, R199I)
# Sequence of MSX2 (Homo sapiens, UniProt P35548 130-214, R199I) (P35548 130-214 R199I): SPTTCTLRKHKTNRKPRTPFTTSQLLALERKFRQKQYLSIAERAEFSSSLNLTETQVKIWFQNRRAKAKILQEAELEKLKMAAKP
# PAX4 [9] = biological target: T3, PAX4 (Homo sapiens, UniProt O43316 9-242, R200Q)
# T3 sequence: T1 sequence with K192Q
# PAX4 [10] = biological target: T4, PAX4 (Homo sapiens, UniProt O43316 9-242, F177V)
# T4 sequence: T1 sequence with F169V, K192R
# MSX2 [11] = biological target: MSX2 (Homo sapiens, UniProt P35548 130-214)
# Sequence of MSX2 (Homo sapiens, UniProt P35548 130-214) (P35548 130-214): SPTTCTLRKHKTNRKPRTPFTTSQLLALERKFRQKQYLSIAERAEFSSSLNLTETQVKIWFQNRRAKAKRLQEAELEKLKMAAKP
# PAX4 [12] = biological target: T5, PAX4 (Homo sapiens, UniProt O43316 9-242, F177Y)
# T5 sequence: T1 sequence with F169Y, K192R
# MSX2 [13] = biological target: MSX2 (Homo sapiens, UniProt P35548 130-214, F161Y)
# Sequence of MSX2 (Homo sapiens, UniProt P35548 130-214, F161Y) (P35548 130-214 F161Y): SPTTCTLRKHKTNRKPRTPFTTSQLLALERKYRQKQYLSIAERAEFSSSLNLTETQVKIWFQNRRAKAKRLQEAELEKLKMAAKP
# PAX4 [14] = biological target: T6, PAX4 (Homo sapiens, UniProt O43316 9-242, R227W)
# T6 sequence: T1 sequence with K192R, R219W
# HOXD13 [15] = biological target: HOXD13 (Homo sapiens, UniProt P35453 263-343, T313R)
# Sequence of HOXD13 (Homo sapiens, UniProt P35453 263-343, T313R) (P35453 263-343 T313R): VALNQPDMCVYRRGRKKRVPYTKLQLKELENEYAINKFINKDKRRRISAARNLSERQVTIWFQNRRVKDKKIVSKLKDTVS
# HOXD13 [16] = biological target: HOXD13 (Homo sapiens, UniProt P35453 263-343)
# Sequence of HOXD13 (Homo sapiens, UniProt P35453 263-343) (P35453 263-343): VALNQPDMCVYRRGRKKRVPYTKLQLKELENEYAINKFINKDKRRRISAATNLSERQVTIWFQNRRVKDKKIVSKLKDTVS
# PROP1 [17] = biological target: PROP1 (Homo sapiens, UniProt O75360 56-141)
# Sequence of PROP1 (Homo sapiens, UniProt O75360 56-141) (O75360 56-141): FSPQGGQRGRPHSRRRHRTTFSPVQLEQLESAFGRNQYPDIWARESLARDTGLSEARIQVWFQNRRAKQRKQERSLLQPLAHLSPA
# PROP1 [18] = biological target: PROP1 (Homo sapiens, UniProt O75360 56-141, R99H)
# Sequence of PROP1 (Homo sapiens, UniProt O75360 56-141, R99H) (O75360 56-141 R99H): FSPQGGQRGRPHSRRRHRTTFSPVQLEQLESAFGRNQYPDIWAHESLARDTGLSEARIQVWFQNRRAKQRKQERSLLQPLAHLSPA
# HOXD13 [19] = biological target: HOXD13 (Homo sapiens, UniProt P35453 263-343, T313A)
# Sequence of HOXD13 (Homo sapiens, UniProt P35453 263-343, T313A) (P35453 263-343 T313A): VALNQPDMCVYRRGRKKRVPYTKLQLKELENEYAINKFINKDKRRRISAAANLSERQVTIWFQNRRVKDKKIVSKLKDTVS
# PROP1 [20] = biological target: PROP1 (Homo sapiens, UniProt O75360 56-141, F88S)
# Sequence of PROP1 (Homo sapiens, UniProt O75360 56-141, F88S) (O75360 56-141 F88S): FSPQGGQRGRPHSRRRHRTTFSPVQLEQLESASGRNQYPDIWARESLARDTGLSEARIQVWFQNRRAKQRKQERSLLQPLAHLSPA
# VAX1 [21] = biological target: VAX1 (Homo sapiens, UniProt Q5SQQ9 86-172)
# Sequence of VAX1 (Homo sapiens, UniProt Q5SQQ9 86-172) (Q5SQQ9 86-172): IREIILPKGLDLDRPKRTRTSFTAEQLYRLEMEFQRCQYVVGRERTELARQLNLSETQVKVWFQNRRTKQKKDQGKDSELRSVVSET
# VAX1 [22] = biological target: VAX1 (Homo sapiens, UniProt Q5SQQ9 86-172, T142I)
# Sequence of VAX1 (Homo sapiens, UniProt Q5SQQ9 86-172, T142I) (Q5SQQ9 86-172 T142I): as the sequence (Q5SQQ9 86-172) above, with T57I counted along it
# VAX1 [23] = biological target: VAX1 (Homo sapiens, UniProt Q5SQQ9 86-172, K157R)
# Sequence of VAX1 (Homo sapiens, UniProt Q5SQQ9 86-172, K157R) (Q5SQQ9 86-172 K157R): as the sequence (Q5SQQ9 86-172) above, with K72R counted along it
# PITX2 = PITX2 (Homo sapiens, UniProt Q99697 72-157)
# HOXB6 = HOXB6 (Homo sapiens, UniProt P17509 132-218, K202E)
# Sequence of HOXB6 (P17509 132-218 K202E): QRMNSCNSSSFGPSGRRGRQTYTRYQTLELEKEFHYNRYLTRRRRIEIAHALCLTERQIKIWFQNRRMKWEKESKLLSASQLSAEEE
# ALX3 = ALX3 (Homo sapiens, UniProt O95076 139-225, N203S)
# Sequence of ALX3 (O95076 139-225 N203S): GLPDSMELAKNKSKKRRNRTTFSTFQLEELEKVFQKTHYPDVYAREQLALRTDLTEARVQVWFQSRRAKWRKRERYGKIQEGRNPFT
# NKX3-2 [24] = biological target: NKX3-2 (Homo sapiens, UniProt P78367 192-278, P234S)
# Sequence of NKX3-2 (Homo sapiens, UniProt P78367 192-278, P234S) (P78367 192-278 P234S): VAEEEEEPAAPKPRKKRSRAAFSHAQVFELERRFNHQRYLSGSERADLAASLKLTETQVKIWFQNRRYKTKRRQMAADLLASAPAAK
# NKX3-2 [25] = biological target: NKX3-2 (Homo sapiens, UniProt P78367 192-278)
# Sequence of NKX3-2 (Homo sapiens, UniProt P78367 192-278) (P78367 192-278): as the sequence (P78367 192-278 P234S) above, with S43P counted along it
# Sequence of HOXB9 (Homo sapiens, UniProt P17482 171-250) (P17482 171-250): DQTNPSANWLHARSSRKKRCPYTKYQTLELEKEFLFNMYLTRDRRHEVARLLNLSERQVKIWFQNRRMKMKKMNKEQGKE
# Sequence of HOXB9 (Homo sapiens, UniProt P17482 171-250, T197M) (P17482 171-250 T197M): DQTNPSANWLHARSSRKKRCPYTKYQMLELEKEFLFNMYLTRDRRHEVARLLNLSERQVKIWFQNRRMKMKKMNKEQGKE
# Sequence of PRRX1 (Homo sapiens, UniProt P54821 80-166, F113S) (P54821 80-166 F113S): as the sequence (P54821 80-166) above, with F34S counted along it
sequence,measurement,setting,value
GCCGGAGC,binding signal,HOXB9 [1],"8.56 upbm affinity estimate (log intensity, higher = more binding, comparable within an allelic series)"
same,binding signal,PRRX1 [2],"9.3 upbm affinity estimate (log intensity, higher = more binding, comparable within an allelic series)"
same,binding signal,HOXB9 [3],"8.68 upbm affinity estimate (log intensity, higher = more binding, comparable within an allelic series)"
same,binding signal,HOXB9 [4],"8.69 upbm affinity estimate (log intensity, higher = more binding, comparable within an allelic series)"
same,binding signal,PRRX1 [5],"9.61 upbm affinity estimate (log intensity, higher = more binding, comparable within an allelic series)"
AGCCGCAG,binding signal,HOXB9 [1],"8.34 upbm affinity estimate (log intensity, higher = more binding, comparable within an allelic series)"
same,binding signal,PAX4 [6],"9.2 upbm affinity estimate (log intensity, higher = more binding, comparable within an allelic series)"
same,binding signal,PAX4 [7],"9.21 upbm affinity estimate (log intensity, higher = more binding, comparable within an allelic series)"
same,binding signal,HOXB9 [3],"8.11 upbm affinity estimate (log intensity, higher = more binding, comparable within an allelic series)"
same,binding signal,MSX2 [8],"9.46 upbm affinity estimate (log intensity, higher = more binding, comparable within an allelic series)"
same,binding signal,PAX4 [9],"9.21 upbm affinity estimate (log intensity, higher = more binding, comparable within an allelic series)"
same,binding signal,PAX4 [10],"9.11 upbm affinity estimate (log intensity, higher = more binding, comparable within an allelic series)"
same,binding signal,MSX2 [11],"9.43 upbm affinity estimate (log intensity, higher = more binding, comparable within an allelic series)"
same,binding signal,PAX4 [12],"9.12 upbm affinity estimate (log intensity, higher = more binding, comparable within an allelic series)"
same,binding signal,HOXB9 [4],"8.24 upbm affinity estimate (log intensity, higher = more binding, comparable within an allelic series)"
same,binding signal,MSX2 [13],"9.5 upbm affinity estimate (log intensity, higher = more binding, comparable within an allelic series)"
same,binding signal,PAX4 [14],"9.18 upbm affinity estimate (log intensity, higher = more binding, comparable within an allelic series)"
CGTCCGAC,binding signal,HOXB9 [1],"8.56 upbm affinity estimate (log intensity, higher = more binding, comparable within an allelic series)"
same,binding signal,HOXB9 [3],"8.39 upbm affinity estimate (log intensity, higher = more binding, comparable within an allelic series)"
same,binding signal,HOXB9 [4],"8.45 upbm affinity estimate (log intensity, higher = more binding, comparable within an allelic series)"
CCGCAGCC,binding signal,HOXB9 [1],"8.52 upbm affinity estimate (log intensity, higher = more binding, comparable within an allelic series)"
same,binding signal,HOXB9 [3],"8.38 upbm affinity estimate (log intensity, higher = more binding, comparable within an allelic series)"
same,binding signal,MSX2 [8],"9.47 upbm affinity estimate (log intensity, higher = more binding, comparable within an allelic series)"
same,binding signal,HOXD13 [15],"9.38 upbm affinity estimate (log intensity, higher = more binding, comparable within an allelic series)"
same,binding signal,HOXD13 [16],"9.33 upbm affinity estimate (log intensity, higher = more binding, comparable within an allelic series)"
same,binding signal,MSX2 [11],"9.43 upbm affinity estimate (log intensity, higher = more binding, comparable within an allelic series)"
same,binding signal,PROP1 [17],"6.67 upbm affinity estimate (log intensity, higher = more binding, comparable within an allelic series)"
same,binding signal,PROP1 [18],"6.75 upbm affinity estimate (log intensity, higher = more binding, comparable within an allelic series)"
same,binding signal,HOXD13 [19],"9.43 upbm affinity estimate (log intensity, higher = more binding, comparable within an allelic series)"
same,binding signal,HOXB9 [4],"8.47 upbm affinity estimate (log intensity, higher = more binding, comparable within an allelic series)"
same,binding signal,PROP1 [20],"6.52 upbm affinity estimate (log intensity, higher = more binding, comparable within an allelic series)"
same,binding signal,MSX2 [13],"9.45 upbm affinity estimate (log intensity, higher = more binding, comparable within an allelic series)"
CCGGACGC,binding signal,HOXB9 [1],"8.6 upbm affinity estimate (log intensity, higher = more binding, comparable within an allelic series)"
same,binding signal,HOXB9 [3],"8.5 upbm affinity estimate (log intensity, higher = more binding, comparable within an allelic series)"
same,binding signal,VAX1 [21],"7.11 upbm affinity estimate (log intensity, higher = more binding, comparable within an allelic series)"
same,binding signal,HOXB9 [4],"8.59 upbm affinity estimate (log intensity, higher = more binding, comparable within an allelic series)"
same,binding signal,VAX1 [22],"7.2 upbm affinity estimate (log intensity, higher = more binding, comparable within an allelic series)"
same,binding signal,VAX1 [23],"7.16 upbm affinity estimate (log intensity, higher = more binding, comparable within an allelic series)"
CGGGCAAC,binding signal,HOXB9 [1],"8.62 upbm affinity estimate (log intensity, higher = more binding, comparable within an allelic series)"
same,binding signal,HOXB9 [3],"8.62 upbm affinity estimate (log intensity, higher = more binding, comparable within an allelic series)"
same,binding signal,PITX2,"7.85 upbm affinity estimate (log intensity, higher = more binding, comparable within an allelic series)"
same,binding signal,HOXB9 [4],"8.68 upbm affinity estimate (log intensity, higher = more binding, comparable within an allelic series)"
AAGTTATC,binding signal,HOXB9 [1],"9.1 upbm affinity estimate (log intensity, higher = more binding, comparable within an allelic series)"
same,binding signal,HOXB9 [3],"9.66 upbm affinity estimate (log intensity, higher = more binding, comparable within an allelic series)"
ATAAATTG,binding signal,HOXB9 [1],"9.96 upbm affinity estimate (log intensity, higher = more binding, comparable within an allelic series)"
same,binding signal,HOXB6,"10 upbm affinity estimate (log intensity, higher = more binding, comparable within an allelic series)"
same,binding signal,ALX3,"8.68 upbm affinity estimate (log intensity, higher = more binding, comparable within an allelic series)"
CTGCCGGC,binding signal,HOXB9 [1],"8.63 upbm affinity estimate (log intensity, higher = more binding, comparable within an allelic series)"
same,binding signal,HOXB9 [3],"8.65 upbm affinity estimate (log intensity, higher = more binding, comparable within an allelic series)"
same,binding signal,HOXD13 [15],"9.44 upbm affinity estimate (log intensity, higher = more binding, comparable within an allelic series)"
same,binding signal,HOXD13 [16],"9.54 upbm affinity estimate (log intensity, higher = more binding, comparable within an allelic series)"
same,binding signal,HOXD13 [19],"9.67 upbm affinity estimate (log intensity, higher = more binding, comparable within an allelic series)"
same,binding signal,HOXB9 [4],"8.68 upbm affinity estimate (log intensity, higher = more binding, comparable within an allelic series)"
same,binding signal,NKX3-2 [24],"10.4 upbm affinity estimate (log intensity, higher = more binding, comparable within an allelic series)"
same,binding signal,NKX3-2 [25],"10.3 upbm affinity estimate (log intensity, higher = more binding, comparable within an allelic series)"
CTGGCGTC,binding signal,HOXB9 [1],"8.43 upbm affinity estimate (log intensity, higher = more binding, comparable within an allelic series)"
same,binding signal,HOXB9 [3],"8.27 upbm affinity estimate (log intensity, higher = more binding, comparable within an allelic series)"
same,binding signal,MSX2 [8],"9.45 upbm affinity estimate (log intensity, higher = more binding, comparable within an allelic series)"
same,binding signal,MSX2 [11],"9.51 upbm affinity estimate (log intensity, higher = more binding, comparable within an allelic series)"
same,binding signal,HOXB9 [4],"8.34 upbm affinity estimate (log intensity, higher = more binding, comparable within an allelic series)"
same,binding signal,MSX2 [13],"9.44 upbm affinity estimate (log intensity, higher = more binding, comparable within an allelic series)"
